Sampled rows, rich in hits. Any-hit rate of the full collection: about 5.2%.
TrxR1 substrate: qHTS Assay for Substrates of Mammalian Selenoprotein Thioredoxin Reductase 1 (TrxR1): qHTS; Thioredoxin reductase 1, cytoplasmic (Rattus norvegicus), O89049; purified TrxR1 substrate turnover, NADPH consumption readout; Potency, µM (highest dose often 114 µM), inactives show at the top dose activity change, negative = substrate turnover; 0.01% of 390,000 active; further: on the % scale 0 is the no-effect control and ±100 the full control effect; nearly all actives have a fitted effect of over 50% in size
Target sequence (O89049 whole entry, looked up): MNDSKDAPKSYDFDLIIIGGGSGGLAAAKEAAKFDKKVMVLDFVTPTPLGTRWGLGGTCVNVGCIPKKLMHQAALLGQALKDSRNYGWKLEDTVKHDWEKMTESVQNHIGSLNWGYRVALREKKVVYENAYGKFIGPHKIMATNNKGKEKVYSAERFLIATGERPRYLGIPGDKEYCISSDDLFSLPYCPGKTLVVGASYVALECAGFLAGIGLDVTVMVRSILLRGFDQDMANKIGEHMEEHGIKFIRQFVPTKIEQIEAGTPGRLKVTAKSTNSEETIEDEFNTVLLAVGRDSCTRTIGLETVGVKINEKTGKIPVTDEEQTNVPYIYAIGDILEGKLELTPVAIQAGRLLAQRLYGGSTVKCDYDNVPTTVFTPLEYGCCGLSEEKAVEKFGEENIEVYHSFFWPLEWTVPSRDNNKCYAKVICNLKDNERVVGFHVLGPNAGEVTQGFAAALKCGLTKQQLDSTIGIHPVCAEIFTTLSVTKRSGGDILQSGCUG
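Rat TrxR1, dispensed at 90 nM, was prereduced with 400 uM NADPH (final) for 5 min at ~22 deg C, then incubated with compound 15 min before 400 uM selenite. A first-read NADPH fluorescence drop versus no-compound background flagged substrates.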
VDR inh: Inhibitors of the vitamin D receptor (VDR): qHTS; Potency, µM, for the others: max response, negative = inhibition, hits mostly inhibitors; AID 504847, 2011; 0.93% of 400,000 active; VDR-SRC2-3 peptide fluorescence polarization, 2 h; further: on the % scale 0 is the no-effect control and ±100 the full control effect
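VDR–SRC2-3 interaction, FP format. Cmpds 23 nl via pintool, brief spin, 2 h ambient incubation.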
TrxR1 inh: qHTS Assay for Inhibitors of Mammalian Selenoprotein Thioredoxin Reductase 1 (TrxR1): qHTS; Thioredoxin reductase 1, cytoplasmic (Rattus norvegicus), O89049; recombinant rTrxR1, NADPH fluorescence consumption, selenite substrate; Potency, µM (doses to about 114 µM), without a hit: at the top dose activity change, negative = inhibition, most hits filed as inhibitors; 1% of 390,000 active; AID 588453, 2011; further: on the % scale 0 is the no-effect control and ±100 the full control effect; nearly all actives have a fitted effect of over 65% in size
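Rat TrxR1 (90 nM in the dispensed reagent) was pre-reduced with 400 uM NADPH for 5 min at room temperature, then incubated with compound for 15 min. After 400 uM selenite was added, NADPH fluorescence (Ex 340/Em 450 nm) was followed for 8 min.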
PLK1 PBD inh: qHTS for Inhibitors of PLK1-PDB (polo-like kinase 1 - polo-box domain): Primary Screen; Serine/threonine-protein kinase PLK1 (Homo sapiens), P53350; Plk1 PBD binding of FITC phosphopeptide, fluorescence polarization; Potency, µM, for the others: max response, negative = inhibition, most hits filed as inhibitors; 2.8% of 360,000 active; AID 720504, 2013; further: series mostly up to about 57 µM; on the % scale 0 is the no-effect control and ±100 the full control effect; nearly all actives have a fitted effect of over 65% in size
mIDH1 inhibitor: qHTS for Inhibitors of mutant isocitrate dehydrogenase 1 (IDH1): qHTS; Potency, µM (doses to about 76.6 µM), without a hit: top-dose activity change, negative = inhibition, usual class: inhibitors; IDH1-R132H enzyme, NADPH consumption, diaphorase/resazurin fluorescence; 0.093% of 390,000 active; further: on the % scale 0 is the no-effect control and ±100 the full control effect; nearly all actives have a fitted effect of over 65% in size
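IDH1-R132H (0.5 ug/mL dispensed) in pH 7.5 Tris buffer was preincubated 30 min with compound, then given a substrate mix of 0.016 mM NADPH and 2 mM alpha-KG for 80 min at room temperature; remaining NADPH was read by diaphorase/resazurin fluorescence.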
Sfp PPTase inh: qHTS Assay for Inhibitors of Bacillus subtilis Sfp phosphopantetheinyl transferase (PPTase); AID 1490, 2009; 4'-phosphopantetheinyl transferase ffp (Bacillus subtilis), Q9F4F7; Potency, µM, for inactives: largest response in the series, negative = inhibition, most hits filed as inhibitors; Biochemical Sfp PPTase activity, qHTS; 3.5% of 310,000 active;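 further: the enzyme is Sfp with the accession as filed and its product quenches rhodamine fluorescence; 0% = enzyme reaction without inhibitor and -100% = no enzyme wells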
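Fluorescence-quenching assay with 15 nM Sfp, 5 uM rhodamine-CoA and 12.5 uM BHQ-2-labelled ybbR peptide in pH 7.6 Hepes/MgCl2 buffer. Enzyme was pre-incubated with compound for 15 min at room temperature. Rate was taken from the 30-min fluorescence change (525/598 nm).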
VDR confirm: qHTS for Inhibitors of the vitamin D receptor (VDR): Hit Validation in Primary Screen; shares compounds with VDR inh; VDR-coactivator inhibition assay, qHTS confirmation; Potency, µM, actives largely listed as inhibitors; 89% of 840 active; AID 602199, 2012
VDR FP fluor: qHTS for Inhibitors of the vitamin D receptor (VDR): Hit Validation using a Fluorescein Assay; shares compounds with VDR inh; VDR-coactivator binding, fluorescein fluorescence polarization; Potency, µM (doses to about 57.1 µM), for inactives: at the top dose activity change, negative = inhibition, most hits filed as inhibitors; 48% of 840 active
VDR bla reporter: qHTS for Inhibitors of the vitamin D receptor (VDR): Hit Validation using a Beta-Lactamase Assay. VDR beta-lactamase reporter cells, FRET ratio; cells co-treated with VDR agonist LG190178. shares compounds with VDR inh. Potency, µM (series often up to 46.1 µM), for the others: at the top dose activity change, negative = inhibition, usual class: inhibitors. 23% of 840 active. AID 602202, 2012; further: on the % scale 0 is the no-effect control and ±100 the full control effect
VDR viability: qHTS for Inhibitors of the vitamin D receptor (VDR): Hit Validation using a Cytotoxicity Assay; 18% of 840 active; cytotoxicity counter-screen, cell viability, qHTS; shares compounds with VDR inh; Potency, µM (doses to about 48.3 µM), for inactives: top-dose activity change, negative = cytotoxicity, hits mostly cytotoxic;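 further: plate controls were DMSO for no effect and high-concentration cycloheximide for full effect; nearly all actives have a fitted effect of over 75% in size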
The depositor's hits bear a star; ? = inconclusive; . = no result shown; [ ] = remark or other dose. The call rests on the fitted dose curve; in most records, active means well fitted curve in the direction sought with a large enough effect; inconclusive means small, poorly fitted or top-dose-only effect, or another doubt; inactive means no such curve, though single readings can be large; an effect the other way counts as inactive or inconclusive. Potency means the concentration at half of the fitted maximal effect.

SMILES | TrxR1 substrate | VDR inh | TrxR1 inh | PLK1 PBD inh | mIDH1 inhibitor | Sfp PPTase inh | VDR confirm | VDR FP fluor | VDR bla reporter | VDR viability
O=[N+]([O-])c1ccc(Cl)c(S(=O)(=O)/N=C(/Sc2ccc(Br)cc2)c2ccccc2)c1 | -2% | ? | -9% | . | . | . | 7.1* | 5µM* | 10% | 8%
CCOC(=O)c1ccc(NC(=O)c2nc(S(=O)(=O)Cc3ccccc3)ncc2Cl)cc1 | 6% | 32µM* | 6.3µM* | 12µM* | -1% | ? | 13* | ? | 15µM* | 13µM*
COc1ccc(CCCn2ncc3c2nc(N)n2nc(-c4ccco4)nc32)cc1 | . | -4% | . | . | . | 7% | . | . | . | .
O=C1C(Cl)=C(N2CCOCC2)C(=O)N1c1cccc(C(F)(F)F)c1 | -2% | 35µM* | -8% | ? | 1% | -1% | 30* | 28µM* | 7% | -4%
CN(Cc1ccccc1)C(=O)c1ccc2c(c1)N(Cc1ccccc1F)C(=O)c1ccccc1S2(=O)=O | -4% | -4% | 25% | . | 6% | . | . | . | . | .
CCC(C)(C)c1nnc(NC(=O)C2CCN(C(=O)c3ccco3)CC2)s1 | -9% | 50µM* | 8% | 2.4µM* | 7% | -101% | 6.7* | ? | -12% | 4%
Cc1ccc(NC(=O)Nc2cccs2)c(Cl)c1 | 0%[57.1 µM] | -19% | 7%[57.1 µM] | 2% | -3% | -25% | . | . | . | .
COC(=O)CC1=NN(c2ccc(OC)cc2)C(=O)/C1=C\c1ccc(Cl)cc1 | -4%[57.1 µM] | 40µM* | -40% | 2.4µM* | -7% | 6% | 21* | ? | -5% | -10%
CCOc1ccc(C(=O)CCN2CCCCCC2)cc1 | 1% | 25µM* | 0.25µM* | 11µM* | 1% | ? | 27* | ? | ? | ?
N#Cc1c(C(F)(F)F)cc(-c2cccs2)nc1SCC(=O)Nc1ccc(Cl)cc1 | 28% | -25% | -24% | . | -18% | . | . | . | . | .
COc1ccc(CN2C(=O)C(CC(=O)NCc3cccs3)CC(C(=O)N3CCOCC3)=C2C)cc1 (stereo not drawn) | . | . | . | -2% | 3% | . | . | . | . | .
CCOc1ccc(NC(=O)CC2SC(=O)N(c3ccccc3)C2=O)cc1 (stereo not drawn) | -16%[57.1 µM] | 28µM* | -56% | 9.5µM* | 3% | 10µM* | ? | ? | 29% | 14%
CCOc1ccc(CCNC(=O)CCCc2nnc3n(CC)c(=O)c4sccc4n23)cc1 | -4% | -6% | 9% | . | -5% | . | . | . | . | .
Cc1ccc(S(=O)(=O)Nc2nsc(N)n2)cc1 | -4% | 7.1µM* | 1% | -6% | 4% | 35µM* | 5.3* | ? | 27% | -10%
CCOC(=O)N1C(=O)[C@](CC)(c2ccccc2)N1C(=O)OCC | 1% | 79µM* | 3.2µM* | 17µM* | -12% | -19% | ? | ? | 21% | -5%
CNC(=S)N(Cc1ccc(OC)cc1)Cc1cc2cc(C)ccc2[nH]c1=O | -6%[57.1 µM] | -6% | -11%[57.1 µM] | 3% | -4% | 22% | . | . | . | .
Cc1ccc(CNC(=O)C2CCCN(Cc3nc(-c4cccc(C)c4)oc3C)C2)cc1 (stereo not drawn) | -20% | 3% | -27% | . | 32% | . | . | . | . | .
O=[N+]([O-])c1ccc(Sc2cccc[n+]2[O-])c2nonc12 | -1%[57.1 µM] | 8.9µM* | 1.6µM* | 0.95µM* | 8% | 1.3µM* | 6* | ? | 3.7µM* | ?
O=C1C(=O)c2ccc(-c3ccccc3)cc2-c2ccccc21 | 10µM* | 3.5µM* | ? | -19% | 7% | 1% | 0.67* | ? | 3.3µM* | 2.5µM*
C#CCOCCOCCOCCNc1nc(N2CCN(C(=O)C(Cc3ccc(O)cc3)n3cc(C(N)CC(C)C)nn3)CC2)nc(N2CCN(C(=O)C(Cc3cc4ccccc4[nH]3)n3cc(C(N)C(C)CC)nn3)CC2)n1 (stereo not drawn) | . | . | . | . | . | -3% | . | . | . | .
Cc1cc2ncn(CCC(=O)NC(C)(C)C)c2cc1C | -21%[57.1 µM] | 4% | 16%[57.1 µM] | -1% | 7% | 6% | . | . | . | .
O=C(NCC(=O)N1CCCCCCC1)c1ccc(Cl)cc1 | -4% | -37% | 9% | -2% | -3% | . | . | . | . | .
CCN(CC)S(=O)(=O)c1ccc(C(=O)Nc2nnc(C(C)C)s2)cc1 | -1%[57.1 µM] | -11% | 6%[57.1 µM] | -17% | -8% | 11% | . | . | . | .
COc1cc(/C=C/c2ccc3cccc(O)c3n2)cc(OC)c1OC | 0% | 9% | 9% | -1% | -3% | 8% | . | . | . | .
Oc1ccc(N=C/C=C/c2cccc(Br)c2)cc1-c1nc2ccccc2s1 | -7% | ? | ? | ? | 2% | ? | 8.9* | 22µM* | 18µM* | ?
CCc1ccc(-n2nc3cc(C)c(N)cc3n2)cc1 | 38% | ? | 13% | ? | -7% | 56µM* | 7.1* | 13µM* | 1% | 4%
COc1cc(/C=C/C(=O)NCCc2ccc(S(N)(=O)=O)cc2)ccc1OCC#N | 4% | 10% | -7% | 4% | -9% | 3% | . | . | . | .

Source: PubChem BioAssay (National Center for Advancing Translational Sciences (NCATS))
